Records with an inconclusive call do not appear. Unmarked numbers belong to inactive results. Activity calls are given as the source filed them. Unless noted, calls come from the whole dose curve.
Molecular target: Estrogen receptor (Homo sapiens) (UniProt P03372)
Assay: qHTS assay for small molecule agonists of estrogen receptor alpha signaling (AID 588514); note: nearly all actives have a fitted effect of over 70% in size; note: potency is the fitted concentration of half-maximal effect;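 for activation: 0% = vehicle only and 100% = reference agonist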
Details: ER-alpha-UAS-bla HEK293, beta-lactamase ratio, 18 h; series mostly up to 76.8 µM
How it was run: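 Efficacy is expressed against 20 nM 17-beta-estradiol (100%) and DMSO basal (0%); EC50 from Hill equation. Assay: beta-lactamase reporter in ER-alpha-UAS-bla HEK 293 cells, 18 h compound incubation, CCF4 detection.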

Estrogen receptor (Homo sapiens), sequence (P03372 whole entry, looked up): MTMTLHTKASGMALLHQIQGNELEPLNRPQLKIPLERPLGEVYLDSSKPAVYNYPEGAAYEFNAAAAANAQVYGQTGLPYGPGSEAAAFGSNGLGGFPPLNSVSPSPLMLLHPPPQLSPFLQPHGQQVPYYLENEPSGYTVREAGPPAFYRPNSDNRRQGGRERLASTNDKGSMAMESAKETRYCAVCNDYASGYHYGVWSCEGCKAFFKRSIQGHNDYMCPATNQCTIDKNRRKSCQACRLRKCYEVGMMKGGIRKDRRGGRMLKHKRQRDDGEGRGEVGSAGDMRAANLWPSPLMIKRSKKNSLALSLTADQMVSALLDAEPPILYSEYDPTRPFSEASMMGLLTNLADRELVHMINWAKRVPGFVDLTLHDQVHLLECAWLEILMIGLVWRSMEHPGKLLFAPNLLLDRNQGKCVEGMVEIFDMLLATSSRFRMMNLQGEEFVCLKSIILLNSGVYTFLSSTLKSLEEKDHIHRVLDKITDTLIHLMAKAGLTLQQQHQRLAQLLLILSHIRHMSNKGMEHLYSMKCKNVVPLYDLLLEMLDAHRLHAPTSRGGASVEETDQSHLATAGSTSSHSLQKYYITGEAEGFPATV

Compound | Potency
NC(=Nc1ccccc1)Nc1ccccc1 | inactive
Nc1nc(N)c2nc(-c3ccccc3)c(N)nc2n1 | 35.5 µM (active)
COc1cc(Cc2cnc(N)nc2N)cc(OC)c1OC | inactive
C[C@]12CCC(=O)C=C1CC[C@@H]1[C@@H]2C(=O)C[C@@]2(C)[C@H]1CC[C@]2(O)C(=O)CO | inactive

Molecular target: Glucocorticoid receptor (Homo sapiens) (UniProt P04150)
Assay: qHTS assay for small molecule agonists of glucocorticoid receptor signaling (AID 588532; active = well fitted curve in the direction sought with a large enough effect in the signal ratio, with a control signal flat; the % refers to the signal ratio;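 note: 100% = dexamethasone at 0.1 µM and 0% = DMSO only wells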)
Details: HeLa MMTV-bla, beta-lactamase ratio, agonist, 18 h; activation: hits give high values, percent of dexamethasone control, DMSO zero
How it was run: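 MMTV-bla HeLa, beta-lactamase reporter; medium with 1% charcoal/dextran-stripped FBS; cpds up to 92 uM, 18 h, 37 C; CCF4 readout 460/530 nm; Hill fit → EC50, efficacy vs 0.1 uM dexamethasone = 100%.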

Glucocorticoid receptor (Homo sapiens), sequence (P04150 whole entry, looked up): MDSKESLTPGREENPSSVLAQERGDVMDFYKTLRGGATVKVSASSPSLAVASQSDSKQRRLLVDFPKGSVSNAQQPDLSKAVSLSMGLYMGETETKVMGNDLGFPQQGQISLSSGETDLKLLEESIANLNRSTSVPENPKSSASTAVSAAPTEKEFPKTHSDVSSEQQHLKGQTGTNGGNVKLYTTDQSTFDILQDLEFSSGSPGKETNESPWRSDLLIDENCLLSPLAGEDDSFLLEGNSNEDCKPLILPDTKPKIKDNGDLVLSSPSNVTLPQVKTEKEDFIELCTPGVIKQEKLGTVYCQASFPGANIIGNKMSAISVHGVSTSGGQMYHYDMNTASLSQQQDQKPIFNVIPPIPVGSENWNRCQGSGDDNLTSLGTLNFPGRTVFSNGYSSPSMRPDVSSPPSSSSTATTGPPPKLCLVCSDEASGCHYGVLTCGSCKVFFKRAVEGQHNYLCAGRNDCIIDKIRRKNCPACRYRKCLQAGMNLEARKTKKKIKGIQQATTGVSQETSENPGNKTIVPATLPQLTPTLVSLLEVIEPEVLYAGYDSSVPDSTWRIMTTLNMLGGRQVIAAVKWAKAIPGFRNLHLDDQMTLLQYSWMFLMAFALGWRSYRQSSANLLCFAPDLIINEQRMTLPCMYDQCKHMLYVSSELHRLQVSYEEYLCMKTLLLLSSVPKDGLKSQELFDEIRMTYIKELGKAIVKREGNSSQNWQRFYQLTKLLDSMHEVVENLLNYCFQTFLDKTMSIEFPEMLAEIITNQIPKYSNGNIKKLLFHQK

Compound | activation
COc1ccc(CN(CCN(C)C)c2ccccn2)cc1 | -0.651%
CC(=O)[C@@]1(O)CC[C@H]2[C@@H]3CCC4=CC(=O)CC[C@]4(C)[C@H]3CC[C@@]21C | 1.8%
COc1cc(Cc2cnc(N)nc2N)cc(OC)c1OC | -1.11%
C[C@]12CCC(=O)C=C1CC[C@@H]1[C@@H]2C(=O)C[C@@]2(C)[C@H]1CC[C@]2(O)C(=O)CO | -0.667%

— PubChem BioAssay (NCATS)
